# Laboratory results reported in PubChem BioAssay (NCI).
# Compounds without any hit were thinned out: in the full panel of roughly 83,000, 20% have a hit.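 Step 1: grow cells in 96-well plates. Step 2: add test compound at a single concentration. Step 3: incubate 48 h. Step 4: record percent growth.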 Unmarked numbers belong to inactive results. Activity calls are given as the source filed them. The calls were made as follows: active = growth percent below 10; inactive = the rest.
# What was measured:
# Assay in all cases: NCI-60 one-dose screen, 48 h (100 = growth as untreated, 0 = no growth, -100 = all killed)
# Conditions in all cases: 10 µM unless noted
# [1] = test system: NCI-H23 lung
# [2] = test system: NCI-H226 lung
# [3] = test system: NCI-H322M lung
# [4] = test system: HOP-62 NSCLC
# [5] = test system: NCI-H460 lung
# [6] = test system: NCI-H522 lung
# [7] = test system: A549/ATCC NSCLC
# [8] = test system: 786-0 renal
# [9] = test system: COLO 205 colon
# [10] = test system: HOP-92 NSCLC
SMILES,growth [1],growth [2],growth [3],growth [4],growth [5],growth [6],growth [7],growth [8],growth [9],growth [10]
CCS(=O)(=O)N1CCCC(C(=O)Nc2nc3ccc(NC(=O)c4ccc(F)c(OC)c4F)cc3s2)C1 (centres undefined),47.5%,48%,82.3%,80.6%,62.5%,52%,77.4%,58.1%,54.3%,–
COc1ccc(/C=C/c2nc3ccccc3c(=O)n2CC(=O)Nc2ccc(Cl)cc2)cc1,60.7%,30.4%,88.8%,8.06% (active),22.6%,64.1%,23%,27.5%,74.6%,–
COc1ccc(-c2ccc(SCC(=O)Nc3ccc(S(N)(=O)=O)cc3Br)nn2)cc1,77.4%,52.9%,84.5%,-9.99% (active),70.2%,37.2%,64.4%,33.8%,115%,–
N#Cc1c(-c2ccccc2Cl)cc(-c2ccc3ccccc3c2)[nH]c1=O,38.8%,-24.5% (active),28.1%,-7.48% (active),-13.8% (active),–,17.5%,-40.9% (active),108%,–
Cc1ccc(C2CC(c3ccc(S(=O)(=O)NCCNc4nc(Nc5ccc(F)cc5)nc(N(C)C)n4)cc3)=Nc3c(N)nc(N)nc3N2)cc1 (centres undefined),65.3%,62.7%,70.2%,87.7%,38.2%,58.5%,68.4%,42%,54.8%,–
COC1=C[C@]23CCC(=O)N2CCc2cc4c(cc2[C@@H]3[C@@H]1OC(=O)[C@H](C)O)OCO4,9.59% (active),11%,69.7%,46.6%,-5.4% (active),-48.1% (active),7.1% (active),22.7%,28.4%,–
CC1CCCCN1CCCNC(=O)N/C(N)=N/c1nc2ccccc2s1 (centres undefined),58.8%,48.5%,77%,59.6%,42.2%,72.2%,47.3%,29.5%,-58.6% (active),–
C=C1CC[C@@H]2[C@]3(C)COC(c4cn[nH]c4-c4ccc(F)cc4)O[C@@H]3CC[C@@]2(C)[C@@H]1C/C=C1/C(=O)OCC1O (some centres undefined),-67.3% (active),-83.5% (active),44%,-10.7% (active),-63.5% (active),-59.7% (active),-14.2% (active),-89.2% (active),-39.4% (active),–
COc1ccc(C(=O)/C=C/c2cccc(Br)c2)cc1S(N)(=O)=O,-66.3% (active),17.4%,3.22% (active),-86.8% (active),2.36% (active),-79% (active),-86.2% (active),-98.3% (active),-92.6% (active),–
CN1CCN(c2ccc3c(c2)nc(NNC(=O)c2cnccn2)c2cccn23)CC1,1.16% (active),-7.98% (active),27.7%,-24.4% (active),2.41% (active),-16.7% (active),0.0581% (active),-95.5% (active),-64% (active),–
Cc1ccc2c(c1)nc(-c1ccccc1)n2CC(=O)N=Nc1c(O)[nH]c2ccc(Br)cc12,-80.1% (active),-72.4% (active),-46.4% (active),-58.7% (active),-22.4% (active),-60.7% (active),-45.4% (active),-88.1% (active),-63% (active),–
COc1cc(/C=C2\C(=N)N=C(SCc3nc4ccccc4[nH]3)NC2=O)ccc1O,96.8%,92.8%,103%,101%,102%,–,110%,109%,110%,–
O=c1oc2ccccc2cc1-c1csc(N2N=C(c3ccccc3)CC2c2ccc(N3CCOCC3)cc2)n1 (centres undefined),95.9%,94.6%,120%,106%,107%,–,114%,118%,118%,–
O=C(Cn1nc(-c2ccccc2)ccc1=O)N/N=C/c1ccc(N2CCOCC2)cc1,100%,89.7%,106%,96%,99.5%,89.4%,94.9%,97.7%,113%,–
CCCS(=O)(=O)N1CCCC(C(=O)Nc2nc3ccc(NC(=O)c4ccc(F)c(OC)c4F)cc3s2)C1 (centres undefined),33.9%,27.9%,75.6%,68.4%,55.9%,–,57%,37.6%,31.6%,–
O=C(NNc1nc2cc(F)ccc2n2c(CN3CCCCC3)ccc12)c1cnccn1,-21.3% (active),-24.6% (active),-7.19% (active),-59.2% (active),-11.7% (active),-50.9% (active),-76.8% (active),-98.3% (active),-50.5% (active),–
CC(=O)c1cc(C(=O)c2ccccc2)n2c1ccc1ccccc12,105%,94%,94.3%,87.5%,111%,97.4%,108%,98.7%,110%,–
CCCCSc1nc(Nc2ccc(S(N)(=O)=O)cc2)c(C#N)c(-c2cc(OC)c(OC)c(OC)c2)n1,82.9%,59.3%,75.1%,81.4%,35.9%,63.2%,32.2%,57.1%,39.8%,–
CC(=O)OC[C@@]1(C)C2CC[C@]3(C)C(CC=C4C5CC(C)(C)CC[C@]5(C(=O)Nc5ccc(Br)cc5)CC[C@]43C)[C@@]2(C)C[C@@H](OC(C)=O)[C@@H]1OC(C)=O (some centres undefined),45.6%,45.2%,67.9%,38.5%,–,45.6%,38.9%,51.2%,43.8%,54.7%
CC1(C)CC[C@]2(C(=O)Nc3ccc(F)cc3)CC[C@]3(C)C(=CCC4[C@@]5(C)C[C@@H](O)[C@H](O)[C@@](C)(CO)C5CC[C@]43C)C2C1 (some centres undefined),49.8%,25.5%,72.7%,58.6%,30.8%,–,28.5%,51.1%,0.244% (active),–
Nc1cc2ccccc2c(=O)n1NC(=O)c1ccc(I)cc1,97.3%,99.9%,98.6%,98.5%,–,93.1%,94.6%,99.3%,105%,–
O=C(c1ccc(Cl)cc1)c1ccc(OCCCN2CCN(c3ccncc3)CC2)cc1,38.4%,49.4%,82.1%,38.7%,–,52.6%,55.5%,33.5%,-49.7% (active),14.9%
C=C1CCC2C3(C)COC(c4ccco4)OC3CCC2(C)C1CC(Sc1ccccc1)C1=CCOC1=O (centres undefined),64.8%,31.5%,92.2%,100%,105%,–,53.7%,62.7%,98%,–
CSc1ccccc1NC(=O)c1ccc2nnn(/C(C#N)=C/c3ccccn3)c2c1,-96.6% (active),-94.6% (active),40.5%,6.29% (active),–,-96.4% (active),-27.2% (active),-98.5% (active),-83.1% (active),-80.8% (active)
Cc1nc(Nc2ccccn2)sc1C(=O)CC(SCC(=O)Nc1ccc(Cl)cc1)c1ccccc1F (centres undefined),-0.749% (active),48%,19.6%,10.1%,6.78% (active),–,6.38% (active),10.9%,-49.7% (active),–
CC12CC[C@@H]3[C@]4(C)COC(c5cn[nH]c5-c5ccc(Cl)cc5)O[C@@H]4CC[C@@]3(C)[C@@H]1CC(C1=CCOC1=O)O2 (some centres undefined),51.9%,45.5%,58.2%,62.7%,–,20.9%,34%,57.1%,10.3%,–
COc1ccc(-c2nc3cc(C)ccc3n2CC(=O)N=Nc2c(O)[nH]c3ccc(Cl)cc23)cc1,-62.9% (active),-34.1% (active),10.1%,-50.4% (active),–,14.9%,-62.4% (active),11%,-39.7% (active),–
COc1cccc(-c2nc(Nc3ccc(S(N)(=O)=O)cc3)c3ccccc3n2)c1,37.9%,25.9%,50.3%,58.9%,18.4%,–,27.7%,5.42% (active),27.8%,–
O=C(CN1C(=O)/C(=C/c2ccccc2F)SC1=S)N1CCOCC1,89.1%,66.5%,90.3%,119%,–,-83.2% (active),95.5%,74.9%,98.5%,–
